The target of this assay is Metabotropic glutamate receptor 4 (Homo sapiens) (UniProt Q14833). Description: agonist response potentiation at mGlu4 receptor – cell-based, GIRK thallium flux, mechanism study for group III mGlu PAM project, late-stage follow-up (AID 743466). The following applies: mGlu4/GIRK cells, glutamate CRC fold shift, at 10 µM, stronger effect = higher value.
Chain of Metabotropic glutamate receptor 4 (Homo sapiens) (Q14833 whole entry, looked up): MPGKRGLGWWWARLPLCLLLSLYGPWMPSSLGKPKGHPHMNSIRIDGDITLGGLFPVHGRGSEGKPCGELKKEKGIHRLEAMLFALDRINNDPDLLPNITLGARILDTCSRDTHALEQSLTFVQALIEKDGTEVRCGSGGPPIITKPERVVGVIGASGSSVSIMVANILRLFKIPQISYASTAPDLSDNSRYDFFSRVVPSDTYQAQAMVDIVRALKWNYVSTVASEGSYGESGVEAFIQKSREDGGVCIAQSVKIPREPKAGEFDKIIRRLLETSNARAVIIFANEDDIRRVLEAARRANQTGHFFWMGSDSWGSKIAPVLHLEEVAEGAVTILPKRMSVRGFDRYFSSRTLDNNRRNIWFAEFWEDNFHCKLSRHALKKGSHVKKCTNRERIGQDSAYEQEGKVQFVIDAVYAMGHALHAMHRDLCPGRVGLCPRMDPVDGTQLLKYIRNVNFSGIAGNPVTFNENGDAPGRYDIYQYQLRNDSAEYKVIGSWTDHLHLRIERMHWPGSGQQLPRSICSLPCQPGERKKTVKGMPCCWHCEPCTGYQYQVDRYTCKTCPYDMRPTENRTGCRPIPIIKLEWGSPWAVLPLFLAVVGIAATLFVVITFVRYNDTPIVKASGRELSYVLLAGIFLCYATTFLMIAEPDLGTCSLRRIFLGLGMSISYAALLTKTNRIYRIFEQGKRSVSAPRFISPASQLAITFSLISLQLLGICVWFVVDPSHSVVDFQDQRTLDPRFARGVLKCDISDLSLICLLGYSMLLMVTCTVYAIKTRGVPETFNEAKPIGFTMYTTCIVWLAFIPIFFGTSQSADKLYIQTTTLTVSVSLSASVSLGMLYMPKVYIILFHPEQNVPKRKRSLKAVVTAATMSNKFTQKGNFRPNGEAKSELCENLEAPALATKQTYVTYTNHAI

As for `COC(=O)c1ccc(-n2c(C)cc(C(=O)CSc3ccc(NC(C)=O)cc3)c2C)cc1`, the fold shift is 1.84.

(Values after PubChem BioAssay AID743466 (Vanderbilt Specialized Chemistry Center, 2014).)
